Drawing on ChEMBL document CHEMBL1961873, “Compounds: GSK PKIS; Assays: Nanosyn kinase panel” (2012), this text covers inhibition for six compounds.

The target in assay [1] is 5'-AMP-activated protein kinase catalytic subunit alpha-2 (Homo sapiens) (UniProt P54646). The settings on record: at 1 µM.
Assay [2] concerns the target T1, NUAK family SNF1-like kinase 1 (Homo sapiens) (UniProt O60285).
T1 sequence (whole entry): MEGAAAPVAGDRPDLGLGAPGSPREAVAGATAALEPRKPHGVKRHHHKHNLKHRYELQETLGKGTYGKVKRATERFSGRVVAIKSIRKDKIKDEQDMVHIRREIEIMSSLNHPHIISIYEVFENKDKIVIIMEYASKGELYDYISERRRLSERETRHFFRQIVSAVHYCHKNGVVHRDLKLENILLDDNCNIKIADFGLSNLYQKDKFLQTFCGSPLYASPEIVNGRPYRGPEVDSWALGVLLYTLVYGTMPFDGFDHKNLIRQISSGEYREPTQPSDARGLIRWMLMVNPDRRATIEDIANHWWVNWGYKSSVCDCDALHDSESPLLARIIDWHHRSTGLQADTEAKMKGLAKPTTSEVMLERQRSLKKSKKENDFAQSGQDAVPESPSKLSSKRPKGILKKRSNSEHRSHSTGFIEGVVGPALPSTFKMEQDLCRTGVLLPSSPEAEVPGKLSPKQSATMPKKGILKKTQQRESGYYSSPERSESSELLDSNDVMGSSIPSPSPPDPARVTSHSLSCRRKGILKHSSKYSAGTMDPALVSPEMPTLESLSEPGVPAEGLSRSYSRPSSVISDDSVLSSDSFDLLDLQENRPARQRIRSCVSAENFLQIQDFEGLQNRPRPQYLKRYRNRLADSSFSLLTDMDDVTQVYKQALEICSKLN
The settings on record: at 0.1 µM.

Assay [3] concerns the target T1, NUAK family SNF1-like kinase 1 (Homo sapiens). The settings on record: at 1 µM.
Assay [4] concerns the target T2, Serine/threonine-protein kinase BRSK1 (Homo sapiens) (UniProt Q8TDC3).
T2 sequence (whole entry): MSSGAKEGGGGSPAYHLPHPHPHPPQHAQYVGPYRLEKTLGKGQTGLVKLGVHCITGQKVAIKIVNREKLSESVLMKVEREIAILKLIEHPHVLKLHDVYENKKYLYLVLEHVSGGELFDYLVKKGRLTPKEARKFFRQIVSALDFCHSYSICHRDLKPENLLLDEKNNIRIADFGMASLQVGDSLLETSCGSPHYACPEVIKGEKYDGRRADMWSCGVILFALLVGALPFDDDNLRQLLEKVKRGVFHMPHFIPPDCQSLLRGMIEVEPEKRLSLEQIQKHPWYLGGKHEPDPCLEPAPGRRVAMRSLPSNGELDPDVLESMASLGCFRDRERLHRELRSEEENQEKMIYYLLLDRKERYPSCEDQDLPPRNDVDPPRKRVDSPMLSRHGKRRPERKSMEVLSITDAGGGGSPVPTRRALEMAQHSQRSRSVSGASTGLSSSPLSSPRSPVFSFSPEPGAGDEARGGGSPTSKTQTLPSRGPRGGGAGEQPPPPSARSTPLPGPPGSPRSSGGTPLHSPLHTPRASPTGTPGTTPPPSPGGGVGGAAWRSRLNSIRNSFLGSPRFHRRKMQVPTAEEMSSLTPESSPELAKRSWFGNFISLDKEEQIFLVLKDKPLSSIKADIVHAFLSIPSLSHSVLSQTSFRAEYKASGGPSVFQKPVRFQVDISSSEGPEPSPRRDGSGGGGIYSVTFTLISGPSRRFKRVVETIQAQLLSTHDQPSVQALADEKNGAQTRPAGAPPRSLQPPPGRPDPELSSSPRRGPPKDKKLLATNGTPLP
Conditions: at 0.1 µM.

Assay [5] deals with T2, Serine/threonine-protein kinase BRSK1 (Homo sapiens). Conditions: at 1 µM.
Assay [6] has as its target T3, Serine/threonine-protein kinase BRSK2 (Homo sapiens) (UniProt Q8IWQ3).
T3 sequence (whole entry): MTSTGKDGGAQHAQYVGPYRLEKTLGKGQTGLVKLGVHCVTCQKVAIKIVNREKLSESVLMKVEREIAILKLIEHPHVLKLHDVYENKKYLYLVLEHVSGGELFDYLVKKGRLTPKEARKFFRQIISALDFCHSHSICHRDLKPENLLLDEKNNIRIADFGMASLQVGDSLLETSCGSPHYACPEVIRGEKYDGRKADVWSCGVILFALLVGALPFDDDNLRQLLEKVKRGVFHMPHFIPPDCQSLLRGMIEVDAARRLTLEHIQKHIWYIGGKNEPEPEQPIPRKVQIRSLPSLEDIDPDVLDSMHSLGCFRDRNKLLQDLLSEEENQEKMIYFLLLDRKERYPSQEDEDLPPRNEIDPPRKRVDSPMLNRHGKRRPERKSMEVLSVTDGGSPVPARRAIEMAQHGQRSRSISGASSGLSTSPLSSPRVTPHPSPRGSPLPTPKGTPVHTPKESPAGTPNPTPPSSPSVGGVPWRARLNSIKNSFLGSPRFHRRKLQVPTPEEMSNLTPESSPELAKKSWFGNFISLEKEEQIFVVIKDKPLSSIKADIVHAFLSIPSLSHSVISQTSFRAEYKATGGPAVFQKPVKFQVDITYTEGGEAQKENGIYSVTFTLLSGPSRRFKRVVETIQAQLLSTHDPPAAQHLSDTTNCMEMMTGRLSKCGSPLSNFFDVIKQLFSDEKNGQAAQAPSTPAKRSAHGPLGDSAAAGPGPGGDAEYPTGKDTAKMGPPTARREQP
Conditions: at 0.1 µM.

Assay [7] deals with T3, Serine/threonine-protein kinase BRSK2 (Homo sapiens). The settings on record: at 1 µM.
Assay [8] deals with Calcium/calmodulin-dependent protein kinase type 1D (Homo sapiens) (UniProt Q8IU85). Conditions: at 0.1 µM.
Chain of Calcium/calmodulin-dependent protein kinase type 1D (Homo sapiens) (Q8IU85 whole entry, looked up): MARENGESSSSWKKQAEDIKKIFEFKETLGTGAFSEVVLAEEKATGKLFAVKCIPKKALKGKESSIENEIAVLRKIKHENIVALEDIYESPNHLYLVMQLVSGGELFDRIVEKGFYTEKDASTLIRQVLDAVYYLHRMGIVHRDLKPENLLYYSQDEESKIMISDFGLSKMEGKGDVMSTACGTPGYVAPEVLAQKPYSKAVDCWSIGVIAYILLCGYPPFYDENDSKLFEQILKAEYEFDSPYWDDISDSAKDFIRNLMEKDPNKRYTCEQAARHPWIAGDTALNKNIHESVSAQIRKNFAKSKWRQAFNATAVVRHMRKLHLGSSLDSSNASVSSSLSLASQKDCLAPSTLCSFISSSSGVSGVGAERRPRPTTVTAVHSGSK
For assay [9] the target is unchanged. Conditions: at 1 µM.
The target in assay [10] is Calcium/calmodulin-dependent protein kinase type II subunit alpha (Homo sapiens) (UniProt Q9UQM7). The settings on record: at 0.1 µM.
Chain of Calcium/calmodulin-dependent protein kinase type II subunit alpha (Homo sapiens) (Q9UQM7 whole entry): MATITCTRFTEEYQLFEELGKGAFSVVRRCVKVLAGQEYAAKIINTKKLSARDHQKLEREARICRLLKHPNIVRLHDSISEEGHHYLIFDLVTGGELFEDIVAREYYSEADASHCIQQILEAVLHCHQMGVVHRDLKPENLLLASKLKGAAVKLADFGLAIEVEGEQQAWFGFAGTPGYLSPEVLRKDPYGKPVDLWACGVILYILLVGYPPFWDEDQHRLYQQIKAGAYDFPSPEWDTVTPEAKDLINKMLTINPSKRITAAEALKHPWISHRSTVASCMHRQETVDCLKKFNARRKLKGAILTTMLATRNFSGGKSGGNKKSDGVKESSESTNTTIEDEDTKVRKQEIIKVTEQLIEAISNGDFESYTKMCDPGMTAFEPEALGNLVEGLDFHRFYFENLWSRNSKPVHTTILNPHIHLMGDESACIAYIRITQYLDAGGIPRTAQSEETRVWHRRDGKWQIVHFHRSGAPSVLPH
The target is the same in assay [11]. Conditions: at 1 µM.
In assay [12] the target is Calcium/calmodulin-dependent protein kinase type II subunit delta (Homo sapiens) (UniProt Q13557). The settings on record: at 0.1 µM.
Chain of Calcium/calmodulin-dependent protein kinase type II subunit delta (Homo sapiens) (Q13557 whole entry): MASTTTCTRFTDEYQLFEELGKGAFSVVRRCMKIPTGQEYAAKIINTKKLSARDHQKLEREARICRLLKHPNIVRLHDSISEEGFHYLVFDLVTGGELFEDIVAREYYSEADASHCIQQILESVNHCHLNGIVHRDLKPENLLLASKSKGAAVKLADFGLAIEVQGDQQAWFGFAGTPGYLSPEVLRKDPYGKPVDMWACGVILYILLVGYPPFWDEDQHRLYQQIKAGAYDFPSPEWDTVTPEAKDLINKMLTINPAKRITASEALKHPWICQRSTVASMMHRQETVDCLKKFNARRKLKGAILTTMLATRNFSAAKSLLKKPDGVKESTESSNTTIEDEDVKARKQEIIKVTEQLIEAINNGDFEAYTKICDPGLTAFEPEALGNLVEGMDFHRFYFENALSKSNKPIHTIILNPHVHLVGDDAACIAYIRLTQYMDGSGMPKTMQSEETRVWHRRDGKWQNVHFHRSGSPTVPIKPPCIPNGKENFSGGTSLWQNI
The target is the same in assay [13]. Conditions: at 1 µM.
The target of assay [14] is T4, Calcium/calmodulin-dependent protein kinase type IV (Homo sapiens) (UniProt Q16566).
T4 sequence (whole entry): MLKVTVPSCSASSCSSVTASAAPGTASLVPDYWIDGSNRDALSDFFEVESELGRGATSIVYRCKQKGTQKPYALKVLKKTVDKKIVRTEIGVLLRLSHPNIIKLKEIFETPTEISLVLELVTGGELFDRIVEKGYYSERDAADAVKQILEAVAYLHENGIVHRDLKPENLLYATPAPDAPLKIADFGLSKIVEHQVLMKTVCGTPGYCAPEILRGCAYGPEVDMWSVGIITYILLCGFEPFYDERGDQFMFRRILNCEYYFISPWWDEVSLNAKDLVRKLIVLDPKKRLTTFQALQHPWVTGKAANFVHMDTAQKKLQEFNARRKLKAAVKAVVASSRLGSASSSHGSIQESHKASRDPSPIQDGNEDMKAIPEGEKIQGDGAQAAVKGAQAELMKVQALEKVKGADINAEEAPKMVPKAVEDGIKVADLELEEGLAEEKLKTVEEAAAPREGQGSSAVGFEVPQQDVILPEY
The settings on record: at 0.1 µM.

The target of assay [15] is T4, Calcium/calmodulin-dependent protein kinase type IV (Homo sapiens). The settings on record: at 1 µM.
For assay [16], the target named is T5, Serine/threonine-protein kinase Chk1 (Homo sapiens) (UniProt O14757).
T5 sequence (whole entry): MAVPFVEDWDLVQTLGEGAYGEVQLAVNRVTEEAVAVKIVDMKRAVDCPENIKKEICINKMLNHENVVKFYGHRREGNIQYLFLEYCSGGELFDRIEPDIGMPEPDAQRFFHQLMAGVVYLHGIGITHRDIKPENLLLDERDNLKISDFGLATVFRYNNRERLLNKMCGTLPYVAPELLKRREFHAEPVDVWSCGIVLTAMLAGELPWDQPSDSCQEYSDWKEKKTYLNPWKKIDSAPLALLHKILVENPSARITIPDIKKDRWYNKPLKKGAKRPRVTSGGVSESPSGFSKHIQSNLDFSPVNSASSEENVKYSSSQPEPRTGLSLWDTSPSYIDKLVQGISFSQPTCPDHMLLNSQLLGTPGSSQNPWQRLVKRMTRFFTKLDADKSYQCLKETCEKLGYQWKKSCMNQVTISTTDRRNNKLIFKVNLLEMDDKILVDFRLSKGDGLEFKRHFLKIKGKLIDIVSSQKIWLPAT
Conditions: at 0.1 µM.

Assay [17] deals with T5, Serine/threonine-protein kinase Chk1 (Homo sapiens). Conditions: at 1 µM.
The target of assay [18] is Serine/threonine-protein kinase Chk2 (Homo sapiens) (UniProt O96017). Conditions: at 0.1 µM.
Chain of Serine/threonine-protein kinase Chk2 (Homo sapiens) (O96017 whole entry): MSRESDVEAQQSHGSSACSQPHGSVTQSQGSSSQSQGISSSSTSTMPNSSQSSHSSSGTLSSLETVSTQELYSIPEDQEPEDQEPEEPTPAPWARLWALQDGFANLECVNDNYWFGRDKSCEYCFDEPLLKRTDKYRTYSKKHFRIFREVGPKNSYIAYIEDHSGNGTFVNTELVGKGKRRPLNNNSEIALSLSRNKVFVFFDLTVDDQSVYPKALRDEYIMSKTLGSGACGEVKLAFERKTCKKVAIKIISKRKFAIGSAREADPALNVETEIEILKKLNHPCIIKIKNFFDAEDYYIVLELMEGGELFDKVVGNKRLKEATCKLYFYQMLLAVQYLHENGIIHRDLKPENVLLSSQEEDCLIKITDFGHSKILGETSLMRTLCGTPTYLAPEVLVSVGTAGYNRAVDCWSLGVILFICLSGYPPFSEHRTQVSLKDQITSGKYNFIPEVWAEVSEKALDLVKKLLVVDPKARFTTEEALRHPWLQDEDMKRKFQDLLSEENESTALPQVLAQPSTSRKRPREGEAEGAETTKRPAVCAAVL
Assay [19] shares this target. The settings on record: at 1 µM.
In assay [20] the target is Death-associated protein kinase 1 (Homo sapiens) (UniProt P53355). The settings on record: at 0.1 µM.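 Further: reported figure is the mean inhibition of DAPK1.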
Chain of Death-associated protein kinase 1 (Homo sapiens) (P53355 whole entry, looked up): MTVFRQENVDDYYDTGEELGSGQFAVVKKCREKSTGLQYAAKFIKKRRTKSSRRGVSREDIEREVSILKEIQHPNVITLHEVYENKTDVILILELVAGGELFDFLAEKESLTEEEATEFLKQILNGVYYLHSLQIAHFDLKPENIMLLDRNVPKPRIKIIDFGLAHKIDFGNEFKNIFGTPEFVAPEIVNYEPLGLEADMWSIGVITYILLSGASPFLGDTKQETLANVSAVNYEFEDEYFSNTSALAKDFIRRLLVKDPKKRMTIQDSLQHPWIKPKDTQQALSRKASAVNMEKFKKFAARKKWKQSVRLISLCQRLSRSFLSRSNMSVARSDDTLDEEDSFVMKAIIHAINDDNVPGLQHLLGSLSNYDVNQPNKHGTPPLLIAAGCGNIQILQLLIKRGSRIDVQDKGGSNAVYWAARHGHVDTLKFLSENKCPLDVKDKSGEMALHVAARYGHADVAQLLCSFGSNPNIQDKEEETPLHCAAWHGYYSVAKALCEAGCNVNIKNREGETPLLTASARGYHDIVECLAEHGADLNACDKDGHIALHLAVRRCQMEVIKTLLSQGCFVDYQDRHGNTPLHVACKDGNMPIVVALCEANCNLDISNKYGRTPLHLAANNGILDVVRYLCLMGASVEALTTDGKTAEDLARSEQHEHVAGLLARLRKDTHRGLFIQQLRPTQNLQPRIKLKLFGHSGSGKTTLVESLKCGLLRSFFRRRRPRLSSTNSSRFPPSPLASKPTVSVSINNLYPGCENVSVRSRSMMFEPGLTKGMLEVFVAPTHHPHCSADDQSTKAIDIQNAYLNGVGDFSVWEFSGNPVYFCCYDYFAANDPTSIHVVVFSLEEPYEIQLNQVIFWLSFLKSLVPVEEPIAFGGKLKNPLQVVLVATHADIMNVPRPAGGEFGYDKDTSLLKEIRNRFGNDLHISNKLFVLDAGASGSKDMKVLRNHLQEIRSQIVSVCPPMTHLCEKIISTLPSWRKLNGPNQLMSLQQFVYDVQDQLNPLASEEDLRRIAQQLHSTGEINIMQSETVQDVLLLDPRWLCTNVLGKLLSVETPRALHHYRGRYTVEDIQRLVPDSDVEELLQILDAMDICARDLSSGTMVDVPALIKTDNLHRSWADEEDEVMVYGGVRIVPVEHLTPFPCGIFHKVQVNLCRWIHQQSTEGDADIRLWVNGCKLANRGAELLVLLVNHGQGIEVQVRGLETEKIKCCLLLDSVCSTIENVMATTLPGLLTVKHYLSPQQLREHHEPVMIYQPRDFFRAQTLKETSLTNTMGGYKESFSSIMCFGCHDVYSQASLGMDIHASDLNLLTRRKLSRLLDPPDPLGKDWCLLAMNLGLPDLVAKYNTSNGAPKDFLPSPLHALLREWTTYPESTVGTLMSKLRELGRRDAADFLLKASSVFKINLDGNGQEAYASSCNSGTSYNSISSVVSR

Molecules are shown by their SMILES.

Chain of 5'-AMP-activated protein kinase catalytic subunit alpha-2 (Homo sapiens) (P54646 whole entry, looked up): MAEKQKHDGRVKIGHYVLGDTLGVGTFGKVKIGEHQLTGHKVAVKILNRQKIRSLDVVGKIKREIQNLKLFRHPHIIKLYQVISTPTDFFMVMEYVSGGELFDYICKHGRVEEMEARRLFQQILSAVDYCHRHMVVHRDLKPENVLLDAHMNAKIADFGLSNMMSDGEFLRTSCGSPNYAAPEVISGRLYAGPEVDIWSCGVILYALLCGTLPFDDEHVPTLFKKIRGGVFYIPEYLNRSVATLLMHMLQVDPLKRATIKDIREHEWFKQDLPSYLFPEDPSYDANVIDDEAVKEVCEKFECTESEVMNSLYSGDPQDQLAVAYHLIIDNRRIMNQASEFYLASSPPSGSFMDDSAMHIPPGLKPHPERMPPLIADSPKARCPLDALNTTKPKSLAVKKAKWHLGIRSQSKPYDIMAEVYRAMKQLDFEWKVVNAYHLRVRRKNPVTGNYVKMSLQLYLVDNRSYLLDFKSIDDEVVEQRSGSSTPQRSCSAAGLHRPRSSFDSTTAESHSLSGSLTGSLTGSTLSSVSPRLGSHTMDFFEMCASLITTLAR

On to `COc1cc(Nc2ncc3c(C)nc(-c4cccc(C(F)(F)F)c4)n3n2)cc(OC)c1OC`, for which the inhibition in [1] stood at 25%; in [2], 35.4%; in assay [3] it was 65.3%; in [4], 4.57%; in [5], 7.57%; in assay [6] it was 5.62%. Further, the inhibition is 9.19% in assay [7]; -1.94% in assay [8]; -0.82% in assay [9]; 2.25% in assay [10]; 2% in assay [11]; 3.19% in assay [12]. For the same compound, the inhibition is 5.08% in assay [13]; -2% in [14]; -3.22% in [15]; 1.23% in [16]; 5.15% in assay [17]; 6.47% in assay [18]. Further, the inhibition in [19] is 9.62%; in [20], -0.52%.
On to `NC(=O)c1ccc(Oc2nccc(-c3c(-c4ccc(F)cc4)ncn3C3CCNCC3)n2)cc1`, for which the inhibition in assay [1] is 3.28%; in assay [2], 1.39%; in assay [3] it was 2.27%; in assay [4] it was 2.39%; in [5], -0.49%; in assay [6], 1.13%. Further, the inhibition came to 1.56% in assay [7]; 0.06% in assay [8]; 2.62% in assay [9]; 3.03% in assay [10]; 4.37% in assay [11]; 4.24% in assay [12]. Further, the inhibition in assay [13] was 6.79%; in assay [14] it was 0.24%; in assay [15], 2.66%; in assay [16] it was -2.66%; in assay [17] it was 1.07%; in assay [18] it was -1.09%. In addition, the inhibition is 0.46% in assay [19] and -2.59% in [20].
On to `CCS(=O)(=O)c1ccc(OC)c(Nc2ncc(-c3cccc(-c4ccccc4F)c3)o2)c1`, for which the inhibition was 1.37% in assay [1]; 1.73% in assay [2]; 2.9% in [3]; -0.47% in [4]; 0.8% in assay [5]; 0% in [6]. Further, the inhibition in assay [7] was -0.51%; in assay [8] it was 0.44%; in [9], 0.18%; in assay [10], -1.21%; in assay [11], 3.98%; in assay [12], 1.21%. Also, the inhibition in assay [13] was 11.6%; in [14] it was 1.15%; in assay [15], 1.5%; in [16], 1.03%; in [17], 2.03%; in assay [18], -0.11%. Also, the inhibition in [19] was -0.35%; in assay [20], -0.16%.
For `Cc1ccc(C(=O)NC(C)C)cc1-c1ccc(C(=O)NCC2CC2)cc1`, the inhibition is -5.48% in [1]; 3.9% in [2]; 3.92% in [3]; 1.12% in assay [4]; -1.28% in [5]; 0.51% in [6]. Further, the inhibition was 1.61% in assay [7]; -1.04% in assay [8]; 0.57% in assay [9]; -4.62% in assay [10]; -3.85% in assay [11]; -3.04% in assay [12]. In addition, the inhibition is -1.11% in [13]; -0.94% in assay [14]; -2.57% in assay [15]; -1.72% in assay [16]; -3.38% in assay [17]; -3.25% in assay [18]. For the same compound, the inhibition is -2.4% in assay [19] and -2.08% in [20].
For `CN1CCN(CCCNc2nc3ccc(Oc4ccc(NC(=O)Nc5cc(C(F)(F)F)ccc5F)cc4)cc3[nH]2)CC1`, the inhibition in assay [1] was determined as 3.1%; in assay [2], 0.88%; in assay [3], 4.39%; in [4], 2.48%; in assay [5], 2.58%; in assay [6] it was 1.15%. The inhibition in assay [7] was found to be 0.19%; in assay [8] it was 2.28%; in assay [9], 4.38%; in assay [10] it was 3.27%; in [11], 7.84%; in assay [12], 3.68%. The inhibition in assay [13] was 6.84%; in assay [14] it was 1.94%; in assay [15], 4.86%; in assay [16], -0.5%; in [17], 0.8%; in assay [18], 1.31%. Besides, the inhibition in assay [19] was 0.77%; in assay [20] it was -0.32%.
Consider `Clc1ccc(CNc2nccc(-c3cnn4ncccc34)n2)cc1`, for which the inhibition in [1] was 0.84%; in assay [2] it was 3.31%; in assay [3] it was 9.78%; in assay [4] it was 0.41%; in assay [5], 1.49%; in [6], 1.65%. Besides, the inhibition was 4.48% in [7]; 1.73% in assay [8]; 1.01% in assay [9]; 2.51% in assay [10]; 4.51% in [11]; 2.06% in assay [12]. For the same compound, the inhibition in [13] worked out at 3.21%; in [14], 1.93%; in [15], 1.7%; in assay [16] it was 2.84%; in [17], 8.27%; in [18], 4.34%. In addition, the inhibition in assay [19] was 6.1%; in assay [20], 9.28%.
